Experimental data as given in the supplement of paper PMC8728848.
The entries come from a sample that favours the strongest signals as a whole.

Key:
Experiment in all cases: glycan array binding signal (z-score within array); higher = stronger binding
Conditions in all cases: glycan notation: IUPAC condensed, linker removed
[1] = target: Fuc(a1-2)Gal(b1-3)GalNAc(b1-3)Gal
In short: (§1)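 Negative Z-scores can be read as non-binding. The Z-score is calculated within each array and then averaged across arrays of one protein sequence at different concentrations or buffers and across linkers. Arrays, 3228 in all, were curated from the Consortium for Functional Glycomics database and kept only where the protein sequence was available.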

[2] = target: Fuc(a1-2)Gal(b1-3)GalNAc(b1-3)Gal(a1-4)Gal(b1-4)Glc
In short: as §1

[3] = target: Fuc(a1-2)Gal(b1-3)GlcNAc(b1-3)[Gal(b1-4)GlcNAc(b1-6)]Gal(b1-4)Glc
In short: as §1

[4] = target: Fuc(a1-2)Gal(b1-4)[Fuc(a1-3)]GlcNAc(b1-3)GalNAc
In short: as §1

[5] = target: Fuc(a1-2)[Gal(a1-3)]Gal(b1-4)GlcNAc(b1-2)Man(a1-3)[Fuc(a1-2)[Gal(a1-3)]Gal(b1-4)GlcNAc(b1-2)Man(a1-6)]Man(b1-4)GlcNAc(b1-4)[Fuc(a1-6)]GlcNAc
In short: as §1

[6] = target: Fuc(a1-2)[GalNAc(a1-3)]Gal(b1-4)[Fuc(a1-3)]GlcNAc
In short: as §1

[7] = target: Fuc(a1-3)[Gal(b1-4)]GlcNAc(b1-2)Man(a1-3)[Fuc(a1-3)[Gal(b1-4)]GlcNAc(b1-2)Man(a1-6)]Man(b1-4)GlcNAc(b1-4)[Fuc(a1-6)]GlcNAc
In short: as §1

[8] = target: Fuc(a1-3)[Gal(b1-4)]GlcNAc(b1-3)Gal(b1-3)[Fuc(a1-4)]GlcNAc
In short: as §1

[9] = target: Fuc(a1-3)[Gal(b1-4)]GlcNAc6S
In short: as §1

Gal(a1-2)Gal = target: Gal(a1-2)Gal
In short: as §1

Gal(a1-3)Gal(b1-3)GlcNAc = target: Gal(a1-3)Gal(b1-3)GlcNAc
In short: as §1

[10] = target: Gal(a1-3)Gal(b1-3)GlcNAc(b1-3)GalNAc
In short: as §1

[11] = target: Gal(a1-3)Gal(b1-4)GlcNAc(b1-6)GalNAc
In short: as §1

Gal(b1-2)Gal = target: Gal(b1-2)Gal
In short: as §1

[12] = target: Gal(b1-3)GalNAc(a1-3)[Fuc(a1-2)]Gal(b1-4)Glc
In short: as §1

[13] = target: Gal(b1-3)GalNAc(b1-3)Gal(a1-4)Gal(b1-4)Glc
In short: as §1

[14] = target: Gal(b1-3)GlcNAc(b1-6)[Gal(b1-3)]GalNAc
In short: as §1

[15] = target: Gal(b1-3)[Neu5Ac(a2-6)]GalNAc
In short: as §1

Gal(b1-4)GlcNAc(b1-2)Man = target: Gal(b1-4)GlcNAc(b1-2)Man
In short: as §1

[16] = target: Gal(b1-4)GlcNAc(b1-3)Gal(b1-4)GlcNAc(b1-2)Man(a1-3)[Gal(b1-4)GlcNAc(b1-3)Gal(b1-4)GlcNAc(b1-2)Man(a1-6)]Man(b1-4)GlcNAc(b1-4)GlcNAc
In short: as §1

[17] = target: Gal(b1-4)GlcNAc(b1-3)Gal(b1-4)GlcNAc(b1-3)Gal(b1-4)GlcNAc(b1-2)Man(a1-3)[Gal(b1-4)GlcNAc(b1-3)Gal(b1-4)GlcNAc(b1-3)Gal(b1-4)GlcNAc(b1-2)Man(a1-6)]Man(b1-4)GlcNAc(b1-4)GlcNAc
In short: as §1

[18] = target: Gal(b1-4)GlcNAc(b1-3)Gal(b1-4)GlcNAc(b1-3)Gal(b1-4)GlcNAc(b1-3)Gal(b1-4)GlcNAc(b1-3)Gal(b1-4)GlcNAc(b1-2)Man(a1-3)[Gal(b1-4)GlcNAc(b1-3)Gal(b1-4)GlcNAc(b1-3)Gal(b1-4)GlcNAc(b1-3)Gal(b1-4)GlcNAc(b1-3)Gal(b1-4)GlcNAc(b1-2)Man(a1-6)]Man(b1-4)GlcNAc(b1-4)[Fuc(a1-6)]GlcNAc
In short: as §1

[19] = target: Gal(b1-4)GlcNAc(b1-3)Gal(b1-4)GlcNAc(b1-3)[Gal(b1-4)GlcNAc(b1-3)Gal(b1-4)GlcNAc(b1-6)]GalNAc
In short: as §1

[20] = target: Gal(b1-4)GlcNAc(b1-3)Gal(b1-4)GlcNAc(b1-6)[Gal(b1-3)]GalNAc
In short: as §1

GalNAc(b1-4)GlcNAc = target: GalNAc(b1-4)GlcNAc
In short: as §1

GalNAc3S(b1-4)GlcNAc = target: GalNAc3S(b1-4)GlcNAc
In short: as §1

Glc(a1-4)Glc = target: Glc(a1-4)Glc
In short: as §1

GlcA(b1-6)Gal = target: GlcA(b1-6)Gal
In short: as §1

[21] = target: GlcNAc(a1-4)Gal(b1-3)GlcNAc
In short: as §1

[22] = target: GlcNAc(a1-4)Gal(b1-4)GalNAc
In short: as §1

[23] = target: GlcNAc(a1-6)Gal(b1-4)GlcNAc
In short: as §1

[24] = target: GlcNAc(b1-2)Man(a1-3)[GlcNAc(b1-2)Man(a1-6)]Man(b1-4)GlcNAc(b1-4)GlcNAc
In short: as §1

[25] = target: GlcNAc(b1-3)Gal(b1-4)GlcNAc(b1-3)Gal(b1-4)GlcNAc(b1-2)Man(a1-3)[GlcNAc(b1-3)Gal(b1-4)GlcNAc(b1-3)Gal(b1-4)GlcNAc(b1-2)Man(a1-6)]Man(b1-4)GlcNAc(b1-4)GlcNAc
In short: as §1

[26] = target: GlcNAc(b1-3)Gal(b1-4)GlcNAc(b1-6)[GlcNAc(b1-3)Gal(b1-3)]GalNAc
In short: as §1

[27] = target: GlcNAc(b1-3)Gal(b1-4)GlcNAc(b1-6)[GlcNAc(b1-3)]Gal(b1-4)GlcNAc
In short: as §1

GlcNAc(b1-3)Man = target: GlcNAc(b1-3)Man
In short: as §1

Kdn(a2-3)Gal(b1-3)GlcNAc = target: Kdn(a2-3)Gal(b1-3)GlcNAc
In short: as §1

[28] = target: Man(a1-3)[Man(a1-6)]Man(a1-6)[Man(a1-3)]Man
In short: as §1

[29] = target: Man(a1-3)[Man(a1-6)]Man(b1-4)GlcNAc(b1-4)GlcNAc
In short: as §1

Man(b1-4)GlcNAc = target: Man(b1-4)GlcNAc
In short: as §1

Neu5Ac(a2-3)Gal = target: Neu5Ac(a2-3)Gal
In short: as §1

[30] = target: Neu5Ac(a2-3)Gal(b1-3)GlcNAc6S
In short: as §1

[31] = target: Neu5Ac(a2-3)Gal(b1-4)GlcNAc(b1-2)Man
In short: as §1

[32] = target: Neu5Ac(a2-3)Gal(b1-4)GlcNAc(b1-3)Gal(b1-3)GlcNAc
In short: as §1

[33] = target: Neu5Ac(a2-3)Gal(b1-4)GlcNAc(b1-3)Gal(b1-4)GlcNAc(b1-2)Man(a1-3)[Neu5Ac(a2-3)Gal(b1-4)GlcNAc(b1-3)Gal(b1-4)GlcNAc(b1-2)Man(a1-6)]Man(b1-4)GlcNAc(b1-4)GlcNAc
In short: as §1

[34] = target: Neu5Ac(a2-3)Gal(b1-4)GlcNAc(b1-3)Gal(b1-4)GlcNAc(b1-3)Gal(b1-4)GlcNAc(b1-2)Man(a1-3)[Neu5Ac(a2-3)Gal(b1-4)GlcNAc(b1-3)Gal(b1-4)GlcNAc(b1-3)Gal(b1-4)GlcNAc(b1-2)Man(a1-6)]GalNAc
In short: as §1

Neu5Ac(a2-6)Gal(b1-4)Glc = target: Neu5Ac(a2-6)Gal(b1-4)Glc
In short: as §1

[35] = target: Neu5Ac(a2-6)Gal(b1-4)GlcNAc
In short: as §1

[36] = target: Neu5Ac(a2-6)Gal(b1-4)GlcNAc(b1-2)Man(a1-6)[Gal(b1-4)GlcNAc(b1-2)Man(a1-3)]Man(b1-4)GlcNAc(b1-4)GlcNAc
In short: as §1

[37] = target: Neu5Ac(a2-6)Gal(b1-4)GlcNAc(b1-3)Gal(b1-4)GlcNAc(b1-3)Gal(b1-4)GlcNAc(b1-2)Man(a1-3)[Neu5Ac(a2-6)Gal(b1-4)GlcNAc(b1-3)Gal(b1-4)GlcNAc(b1-3)Gal(b1-4)GlcNAc(b1-2)Man(a1-6)]GalNAc
In short: as §1

[38] = target: Neu5Gc(b2-6)Gal(b1-4)GlcNAc
In short: as §1

B1: Pbx1CASH domain (Cryptococcus neoformans) (protein)
chain: MDETKPLWGNPRADGISLACKDSIVERNVVYDATDGAIVLFGSAGSTVKNNHVYARTRVILGGINLVDYEPWDGDYTNVKVHHNHLYALGRYFKVGIVIGPASWSDDTESVVHSASVTDNEFSGGYWGYGIVVASAKNFEVLRNKVIWDGEQGVARFSGVPGS
- glycan array binding signal (z-score) [1]: 1.37
- glycan array binding signal (z-score) [2]: 0.581
- glycan array binding signal (z-score) [3]: 0.324
- glycan array binding signal (z-score) [4]: 2.39
- glycan array binding signal (z-score) [5]: -0.277
- glycan array binding signal (z-score) [6]: -0.042
- glycan array binding signal (z-score) [7]: -0.469
- glycan array binding signal (z-score) [8]: 0.08
- glycan array binding signal (z-score) [9]: 0.01
- glycan array binding signal (z-score) (Gal(a1-2)Gal): -0.625
- glycan array binding signal (z-score) (Gal(a1-3)Gal(b1-3)GlcNAc): -0.681
- glycan array binding signal (z-score) [10]: -0.095
- glycan array binding signal (z-score) [11]: -0.006
- glycan array binding signal (z-score) (Gal(b1-2)Gal): -0.215
- glycan array binding signal (z-score) [12]: 0.601
- glycan array binding signal (z-score) [13]: 0.926
- glycan array binding signal (z-score) [14]: 1.3
- glycan array binding signal (z-score) [15]: -0.674
- glycan array binding signal (z-score) (Gal(b1-4)GlcNAc(b1-2)Man): 0.337
- glycan array binding signal (z-score) [16]: 5.46
- glycan array binding signal (z-score) [17]: 3.17
- glycan array binding signal (z-score) [18]: -0.419
- glycan array binding signal (z-score) [19]: 4.67
- glycan array binding signal (z-score) [20]: 2.73
- glycan array binding signal (z-score) (GalNAc(b1-4)GlcNAc): -0.736
- glycan array binding signal (z-score) (GalNAc3S(b1-4)GlcNAc): -0.852
- glycan array binding signal (z-score) (Glc(a1-4)Glc): -0.667
- glycan array binding signal (z-score) (GlcA(b1-6)Gal): -0.6
- glycan array binding signal (z-score) [21]: -0.187
- glycan array binding signal (z-score) [22]: 0.311
- glycan array binding signal (z-score) [23]: -0.894
- glycan array binding signal (z-score) [24]: 0.233
- glycan array binding signal (z-score) [25]: 4.67
- glycan array binding signal (z-score) [26]: 0.647
- glycan array binding signal (z-score) [27]: 1.15
- glycan array binding signal (z-score) (GlcNAc(b1-3)Man): 0.12
- glycan array binding signal (z-score) (Kdn(a2-3)Gal(b1-3)GlcNAc): -0.869
- glycan array binding signal (z-score) [28]: -0.5
- glycan array binding signal (z-score) [29]: 0.022
- glycan array binding signal (z-score) (Man(b1-4)GlcNAc): -0.348
- glycan array binding signal (z-score) (Neu5Ac(a2-3)Gal): -0.64
- glycan array binding signal (z-score) [30]: 0.698
- glycan array binding signal (z-score) [31]: 2.55
- glycan array binding signal (z-score) [32]: -0.104
- glycan array binding signal (z-score) [33]: 2.42
- glycan array binding signal (z-score) [34]: 3.29
- glycan array binding signal (z-score) (Neu5Ac(a2-6)Gal(b1-4)Glc): -0.412
- glycan array binding signal (z-score) [35]: -0.348
- glycan array binding signal (z-score) [36]: -0.843
- glycan array binding signal (z-score) [37]: 3.13
- glycan array binding signal (z-score) [38]: 2.35
